Measured values taken from the supplement of paper PMC9262897, “Low-cost anti-mycobacterial drug discovery using engineered E. coli” (Nature Communications, 2022).
Where a name gives a salt, the structure may show the parent alone. ± gives the standard deviation of the averaged measurements.

What was measured:
Test in all cases: growth (OD600 after 10 h); higher = more growth (less inhibition)
[1] = tested on: E. coli TESEC Alr+ wild-type control; settings: compound 0.1 mM; raw OD600 reference: median of DMSO wells 0.241, cell-free background 0.041
Description: (§1)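 TESEC Mtb Alr E. coli, or the Alr+ wild-type control, in 384-well plates with Prestwick library compounds at 0.1 mM and 1% DMSO, across arabinose induction levels of 1E3 to 1E7 nM. Growth is read as OD600 after 10 h at 37 °C in triplicate biological replicates.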

E. coli TESEC Mtb Alr [2] = settings: compound 0.1 mM
Description: as §1

E. coli TESEC Mtb Asd = settings: compound 0.1 mM
Description: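 TESEC E. coli strains in which the native enzyme is deleted and replaced by arabinose-inducible Mtb Asd, DapB, CysH or TrpD, each grown in its selective medium. Strains were screened against the Prestwick library at 0.1 mM and 1% DMSO in 384-well format at low and high arabinose induction. Growth is read as OD600 after 10 h in triplicate.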

[3] = tested on: E. coli TESEC Alr+ wild-type control; settings: compound 0.1 mM; raw OD600 reference: median of DMSO wells 0.49, cell-free background 0.052
Description: (§2)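 TESEC Mtb Alr E. coli (ΔaraC ΔtolC ΔentC Δalr ΔdadX, arabinose-inducible Mtb Alr) or the Alr+ wild-type control strain, grown in defined M9-fructose medium without D-alanine in 96-well plates with Prestwick library compounds at 0.1 mM and 1% DMSO. Low Alr induction is 0.1 µM arabinose and high induction is 10 mM arabinose.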

E. coli TESEC Mtb Alr [4] = settings: compound 0.1 mM; remark: listed apart in the source
Description: as §2

[5] = arabinose 1000 nM, raw OD600 reference: median of DMSO wells 0.294, cell-free background 0.041
[6] = arabinose 10000 nM, raw OD600 reference: median of DMSO wells 0.264, cell-free background 0.041
[7] = arabinose 100000 nM, raw OD600 reference: median of DMSO wells 0.201, cell-free background 0.041
[8] = arabinose 1000000 nM, raw OD600 reference: median of DMSO wells 0.193, cell-free background 0.041
[9] = arabinose 10000000 nM, raw OD600 reference: median of DMSO wells 0.146, cell-free background 0.041
[10] = arabinose induction (level): High, raw OD600 reference: median of DMSO wells 0.331, cell-free background 0.041
[11] = arabinose induction (level): Low, raw OD600 reference: median of DMSO wells 0.417, cell-free background 0.041
[12] = arabinose 100 nM, raw OD600 reference: median of DMSO wells 0.413, cell-free background 0.052
[13] = arabinose 10000000 nM, raw OD600 reference: median of DMSO wells […], cell-free background 0.052

SMILES	growth [1]	growth (E. coli TESEC Mtb Alr [2]; [5])	growth (E. coli TESEC Mtb Alr [2]; [6])	growth (E. coli TESEC Mtb Alr [2]; [7])	growth (E. coli TESEC Mtb Alr [2]; [8])	growth (E. coli TESEC Mtb Alr [2]; [9])	growth (E. coli TESEC Mtb Asd; [10])	growth (E. coli TESEC Mtb Asd; [11])	growth [3]	growth (E. coli TESEC Mtb Alr [4]; [12])	growth (E. coli TESEC Mtb Alr [4]; [13])
CC[C@H]1OC(=O)[C@H](C)[C@@H](O[C@H]2C[C@@](C)(OC)[C@@H](O)[C@H](C)O2)[C@H](C)[C@@H](O[C@@H]2O[C@H](C)C[C@H](N(C)C)[C@H]2O)[C@](C)(O)C[C@@H](C)/C(=N\OCOCCOC)[C@H](C)[C@@H](O)[C@]1(C)O [Roxithromycin]	0.0423 ± 0.0011	0.0412 ± 0.00062	0.04067 ± 0.00015	0.0421 ± 0.0001	0.04023 ± 0.00015	0.0439 ± 0.002	0.0582 ± 0.0066	0.205 ± 0.25	0.05257 ± 0.00029	0.0564 ± 0.0015	0.0513 ± 0.00036
CNCCCN1c2ccccc2CCc2ccccc21 [Desipramine hydrochloride]	0.184 ± 0.0044	0.228 ± 0.021	0.275 ± 0.013	0.199 ± 0.021	0.1277 ± 0.00069	0.168 ± 0.0031	0.157 ± 0.011	0.222 ± 0.03	0.578 ± 0.053	0.403 ± 0.01	0.287 ± 0.011
CCCCCCCN(CC)CCCC(O)c1ccc(NS(C)(=O)=O)cc1 (stereo not drawn) [Ibutilide fumarate]	0.219 ± 0.041	0.298 ± 0.013	0.268 ± 0.01	0.183 ± 0.02	0.158 ± 0.0044	0.137 ± 0.001	0.271 ± 0.022	0.44 ± 0.022		0.408 ± 0.0059	0.313 ± 0.016
CN(C)CCOc1ccc(/C(=C(/CCCl)c2ccccc2)c2ccccc2)cc1 [Toremifene]	0.0414 ± 0.0014	0.04087 ± 0.0004	0.04003 ± 0.00032	0.0409 ± 0.00036	0.04023 ± 0.00025	0.04073 ± 0.00021	0.0528 ± 0.00055	0.057 ± 0.0021	0.0478 ± 0.00064	0.0666 ± 0.015	0.0577 ± 0.0032
CCCCC(C)(O)C/C=C/[C@H]1[C@H](O)CC(=O)[C@@H]1CCCCCCC(=O)OC (mixture of isomers) [Misoprostol]	0.323 ± 0.014	0.3803 ± 0.0025	0.278 ± 0.0043	0.474 ± 0.013	0.193 ± 0.009	0.22 ± 0.013	0.35 ± 0.071	0.44 ± 0.022		0.432 ± 0.0064	0.378 ± 0.013
Cn1nnc2c(C(N)=O)ncn2c1=O [Temozolomide]	0.241 ± 0.006	0.289 ± 0.0045	0.248 ± 0.0082	0.208 ± 0.018	0.163 ± 0.0073	0.134 ± 0.0048	0.225 ± 0.0049	0.305 ± 0.022		0.423 ± 0.011	0.35 ± 0.01
O=C1CN(/N=C/c2ccc(-c3ccc([N+](=O)[O-])cc3)o2)C(=O)N1 [Dantrolene sodium salt]	0.2259 ± 0.00093	0.263 ± 0.0054	0.184 ± 0.003	0.143 ± 0.007	0.105 ± 0.0026	0.131 ± 0.0074	0.167 ± 0.014	0.258 ± 0.013		0.319 ± 0.1	0.187 ± 0.033
CCC(=O)O[C@]1(C(=O)CCl)[C@@H](C)C[C@H]2[C@@H]3CCC4=CC(=O)C=C[C@]4(C)[C@@]3(F)[C@@H](O)C[C@@]21C [Clobetasol propionate]	0.148 ± 0.0028	0.19 ± 0.034	0.186 ± 0.011	0.161 ± 0.01	0.0968 ± 0.0071	0.156 ± 0.0017	0.264 ± 0.097	0.178 ± 0.017		0.407 ± 0.015	0.122 ± 0.05
CC[C@]12CCCN3CCc4c(n(c5ccccc45)[C@@](O)(C(=O)OC)C1)[C@@H]32 [Vincamine]	0.235 ± 0.0064	0.276 ± 0.0046	0.258 ± 0.0043	0.193 ± 0.023	0.173 ± 0.0043	0.138 ± 0.0023	0.375 ± 0.011	0.456 ± 0.006	0.503 ± 0.059	0.422 ± 0.011	0.322 ± 0.011
CC1(C)O[C@@H]2C[C@H]3[C@@H]4C[C@H](F)C5=CC(=O)C=C[C@]5(C)[C@H]4[C@@H](O)C[C@]3(C)[C@]2(C(=O)CO)O1 [Flunisolide]	0.204 ± 0.015	0.297 ± 0.0098	0.261 ± 0.0019	0.192 ± 0.011	0.159 ± 0.0049	0.138 ± 0.0048	0.342 ± 0.064	0.458 ± 0.025		0.4 ± 0.0095	0.335 ± 0.012
CC(=O)[C@H]1CC[C@H]2[C@@H]3C=CC4=CC(=O)CC[C@@]4(C)[C@@H]3CC[C@]12C [Dydrogesterone]	0.103 ± 0.005	0.154 ± 0.041	0.207 ± 0.0034	0.085 ± 0.0042	0.0856 ± 0.0016	0.0751 ± 0.0014	0.225 ± 0.038	0.402 ± 0.068	0.318 ± 0.0089	0.371 ± 0.021	0.101 ± 0.022
C=C1C[C@H]2[C@@H]3C=C(C)C4=CC(=O)CC[C@]4(C)[C@H]3CC[C@]2(C)[C@@]1(OC(C)=O)C(C)=O [Melengestrol acetate]	0.20603 ± 0.00015	0.281 ± 0.013	0.295 ± 0.011	0.166 ± 0.0027	0.176 ± 0.0085	0.148 ± 0.0027	0.213 ± 0.071	0.343 ± 0.11		0.3558 ± 0.0033	0.142 ± 0.053
Cc1ccc(-c2cc(C(F)(F)F)nn2-c2ccc(S(N)(=O)=O)cc2)cc1 [Celecoxib]	0.0401 ± 0.00046	0.041 ± 0.0023	0.0401 ± 0.00091	0.0415 ± 0.0019	0.0418 ± 0.0037	0.04133 ± 0.00035	0.04733 ± 0.00047	0.0479 ± 0.00085		0.308 ± 0.021	0.0533 ± 0.0036
CC(C(=O)O)c1ccc(-c2ccccc2)c(F)c1 (stereo not drawn) [Flurbiprofen]	0.188 ± 0.0069	0.239 ± 0.014	0.23 ± 0.0069	0.168 ± 0.0089	0.161 ± 0.0092	0.1346 ± 0.00075	0.366 ± 0.076	0.238 ± 0.056	0.486 ± 0.025	0.387 ± 0.021	0.286 ± 0.014
CCc1nc(N)nc(N)c1-c1ccc(Cl)cc1 [Pyrimethamine]	0.1323 ± 0.0013	0.123 ± 0.0079	0.0978 ± 0.0026	0.123 ± 0.0035	0.0795 ± 0.0019	0.139 ± 0.002	0.17 ± 0.024	0.179 ± 0.015		0.401 ± 0.026	0.261 ± 0.018
Cn1c(=O)c2c(ncn2CC2OCCO2)n(C)c1=O [Doxofylline]	0.248 ± 0.0076	0.302 ± 0.015	0.259 ± 0.01	0.197 ± 0.017	0.179 ± 0.011	0.158 ± 0.0092	0.476 ± 0.018	0.469 ± 0.035	0.475 ± 0.076	0.408 ± 0.0051	0.334 ± 0.01
CC(CN1c2ccccc2Sc2ccccc21)N(C)C (stereo not drawn) [Promethazine hydrochloride]	0.197 ± 0.0039	0.215 ± 0.013	0.2742 ± 0.0025	0.197 ± 0.018	0.13 ± 0.0016	0.157 ± 0.004	0.139 ± 0.0045	0.254 ± 0.021		0.409 ± 0.014	0.334 ± 0.0051
c1coc(CNc2ncnc3nc[nH]c23)c1 [6-Furfurylaminopurine]	0.252 ± 0.0041	0.29 ± 0.014	0.252 ± 0.0053	0.209 ± 0.027	0.181 ± 0.0069	0.138 ± 0.0046	0.341 ± 0.068	0.43 ± 0.043	0.44 ± 0.022	0.405 ± 0.0075	0.365 ± 0.0057
C=CCOC(Cn1ccnc1)c1ccc(Cl)cc1Cl (stereo not drawn) [Enilconazole]	0.0491 ± 0.0028	0.0495 ± 0.0068	0.0424 ± 0.00087	0.0459 ± 0.0018	0.043 ± 0.0011	0.0488 ± 0.0025	0.0691 ± 0.01	0.0619 ± 0.0052		0.193 ± 0.0082	0.0627 ± 0.0022
